G9a block: qHTS Assay for Inhibitors of Histone Lysine Methyltransferase G9a. G9a H3K9 monomethylation, AlphaScreen, 2 h. Potency, µM (top dose mostly 102 µM), actives largely listed as inhibitors. 8.8% of 350,000 active; further: nearly all actives have a fitted effect of over 75% in size
Target sequence (Q96KQ7 913-1193 limits assumed): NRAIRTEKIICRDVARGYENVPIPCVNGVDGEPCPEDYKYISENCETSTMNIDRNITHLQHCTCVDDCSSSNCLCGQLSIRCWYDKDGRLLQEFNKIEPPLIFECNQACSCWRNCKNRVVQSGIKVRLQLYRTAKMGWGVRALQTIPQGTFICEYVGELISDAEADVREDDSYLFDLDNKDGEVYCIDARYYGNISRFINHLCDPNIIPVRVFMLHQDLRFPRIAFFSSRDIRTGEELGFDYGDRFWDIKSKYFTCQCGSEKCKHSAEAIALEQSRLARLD
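AlphaScreen detection with an anti-monomethyl H3K9 antibody quantified product after a 2 h room-temperature reaction containing 500 nM biotinylated H3K9 peptide, 20 µM SAM and 20 nM enzyme, which had been preincubated 15 min with compound.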
Tau fluor counter: Counterscreen qHTS for Inhibitors of Tau Fibril Formation, Fluorescence Polarization; AID 1463, 2008; 0.93% of 280,000 active; tau K18 P301L Alexa594 fluorescence, heparin fibrillization; Potency, µM (series often up to 57.7 µM); further: nearly all actives have a fitted effect of over 55% in size
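Human K18 P301L tau (15 uM unlabeled plus 0.24 uM Alexa 594-labeled, final) in 100 mM sodium acetate pH 7 was mixed with compound and 20 uM heparin and incubated 6 hr at 37 C.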
Sfp inh: qHTS Assay for Inhibitors of Bacillus subtilis Sfp phosphopantetheinyl transferase (PPTase). Biochemical Sfp PPTase activity, qHTS. Potency, µM, actives largely listed as inhibitors. 3.5% of 310,000 active;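 further: the enzyme is Sfp with the accession as filed and its product quenches rhodamine fluorescence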
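With Hepes-Na pH 7.6 buffer containing 10 mM MgCl2, Sfp (15 nM) modified BHQ-2-YbbR (12.5 uM) using rhodamine-CoA (5 uM). Two reads 30 minutes apart at 525/598 nm yielded each well's rate.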
Tau fibril ThT: qHTS for Inhibitors of Tau Fibril Formation, Thioflavin T Binding; Microtubule-associated protein tau (Homo sapiens), P10636; recombinant tau K18 P301L (four-repeat tau fragment), heparin-induced fibrillization, ThT fluorescence; Potency, µM (series often up to 57.4 µM), usual class: inhibitors; 2.1% of 270,000 active; further: nearly all actives have a fitted effect of over 55% in size
Target sequence (P10636 561-689 P618L limits assumed): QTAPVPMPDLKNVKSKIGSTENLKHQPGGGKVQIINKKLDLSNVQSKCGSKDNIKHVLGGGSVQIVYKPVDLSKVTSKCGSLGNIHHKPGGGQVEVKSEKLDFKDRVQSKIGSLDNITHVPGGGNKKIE
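K18 P301L tau (15 uM + 0.24 uM Alexa 594-tagged), heparin 20 uM, NaOAc pH 7, 6 h 37 C; ThT 30 uM, 1 h RT, ex 450/em 510 nm.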
Tau FP inhib: qHTS for Inhibitors of Tau Fibril Formation, Fluorescence Polarization; Microtubule-associated protein tau (Homo sapiens), P10636; K18 P301L tau heparin fibrillization, Alexa594 FP, 6 h; Potency, µM (titrated, usually from 57.7 µM), most hits filed as inhibitors; 0.39% of 280,000 active; AID 1468, 2008; further: nearly all actives have a fitted effect of over 55% in size
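Human K18 P301L fragment (15 uM unlabeled plus 0.24 uM Alexa 594-labeled) in 100 mM sodium acetate pH 7 with compound, aggregation induced by 20 uM heparin for 6 hr at 37 C. ThT (30 uM) added for 1 hr, then Alexa 594 FP read.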
Coupling enz: qHTS Assay for Inhibitors of Fructose-1,6-bisphosphate Aldolase from Giardia Lamblia: Coupling assay counterscreen | AID 2472, 2010 | coupling enzyme system counterscreen, AmpLite Red fluorescence | activity change, negative = inhibition, % at 58.2 µM, hits read low | 0.67% of 290,000 active; in the data active means activity change below about -30%
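Final compound at 57.5 uM, incubated 10 min at RT with coupling enzyme reagent (glyceraldehyde-3-phosphate), then 20 min with substrate and AmpLite Red detection. Fluorescence read at 525/598 nm; tests interference with the coupling assay, not aldolase inhibition.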
Each line names hits and unclear results; the compound was inactive in the other large screens; ! = not active in a repeat; [ ] = remark or other dose. An excerpt weighted towards active compounds, which were near 11% of everything screened. Unless noted, the call rests on the fitted dose curve; in most records, active means well fitted curve in the direction sought with a large enough effect; inconclusive means small, poorly fitted or top-dose-only effect, or another doubt; inactive means no such curve, though single readings can be large; an effect the other way counts as inactive or inconclusive.

CCC(=NCCN1CCOCC1)c1c(O)n(-c2ccccc2C)c(=O)[nH]c1=O	G9a block 28.2µM
CC(=O)OC1CCC2(C)C3=C(CCC2C1(C)C)[C@@]1(C)CCC(C(C)CCC=C(C)C)[C@@]1(C)CC3 (some centres not stated)	none
COc1ccc2ccc(O)c(CN3CC=C(c4ccccc4)CC3)c2c1	G9a block inconclusive, Tau fluor counter inconclusive, Tau fibril ThT inconclusive
CCOC(=O)C1=C(CN2CCN(c3ccc(C)cc3C)CC2)NC(=O)NC1c1ccc(OC)cc1 (configuration not stated)	Tau fibril ThT inconclusive (no result: Sfp inh, Coupling enz)
Cc1ccc(CN2CCN(Cc3ccccc3F)CC2)cc1	G9a block 12.6µM
O=C(O)c1nn(Cc2ccc(Cl)cc2Cl)c2ccccc12	G9a block 2.2µM!
CN1[C@@H]2CC[C@H]1CC(O[C@@H](c1ccccc1)c1ccc(Cl)cc1)C2 (some centres not stated)	Sfp inh inconclusive, Tau fibril ThT inconclusive (no result: G9a block)
Cc1ccc2c(c1)CC1(CN2C)C(=O)NC(=O)N(c2ccccc2C)C1=O (configuration not stated)	G9a block 10µM, Tau fibril ThT inconclusive
CN1C(=O)N(C)C(=O)C2(Cc3cc([N+](=O)[O-])ccc3N3CCN(C(=O)c4ccccc4)CC32)C1=O (configuration not stated)	none (no result: Tau fluor counter, Tau fibril ThT, Tau FP inhib)
Cc1nc2ccccc2c(=O)n1-c1cc([N+](=O)[O-])cc([N+](=O)[O-])c1	none (no result: Tau fluor counter, Tau fibril ThT, Tau FP inhib)
CC(C)c1ccc2c(c1O)CCC1C3=C(CC[C@]21C)C(=O)OC3 (some centres not stated)	none (no result: G9a block)
COc1cccc(C(=O)c2cn(CC(=O)Nc3cc(Cl)c(OC)cc3OC)c3nc(C)ccc3c2=O)c1	Tau FP inhib inconclusive (no result: Sfp inh, Coupling enz)
Cn1cc2c([N+](=O)[O-])cc([N+](=O)[O-])cc2n1	G9a block 79.4µM, Tau fibril ThT inconclusive
O=C(/C=C/c1ccccc1)NC(=S)N1C[C@H]2C[C@H](C1)c1cccc(=O)n1C2	G9a block 31.6µM (no result: Tau fluor counter, Tau fibril ThT, Tau FP inhib)
CC1(C)CC(=O)C2=C(C1)OC(N)=C([N+](=O)[O-])C2c1ccc(C#N)s1 (configuration not stated)	Tau fluor counter inconclusive, Sfp inh 35µM, Tau fibril ThT 8.9µM, Tau FP inhib inconclusive
C[C@@H]1O[C@H](O[C@H]2C[C@@H](O)[C@@]3(CO)[C@H]4[C@@H](O)C[C@]5(C)[C@@H](C6=CC(=O)OC6)CC[C@]5(O)[C@H]4CC[C@]3(O)C2)[C@@H](O)[C@H](O)[C@@H]1O	none (no result: Tau fluor counter, Tau fibril ThT, Tau FP inhib)
O=C(CSc1nnnn1-c1ccccc1)Nc1ccc(N2CCOCC2)c(Cl)c1	G9a block 13µM
N#Cc1c(/N=C/C2C(=O)NC(=S)NC2=O)sc2c1CCCC2	G9a block 28µM, Sfp inh 22µM, Tau fibril ThT inconclusive
CCOC(=O)c1c(/N=C/C2C(=O)NC(=S)NC2=O)sc2c1CCC2	G9a block inconclusive, Sfp inh 13µM, Tau fibril ThT inconclusive
O=C1c2ccccc2C(=O)c2c1ccc1c(=O)n(-c3ccccc3)[nH]c21	G9a block 3.16µM, Tau fibril ThT inconclusive
CCN(CC)c1ccc(CNCCc2ccc(F)cc2)cc1	G9a block 13µM
NCC(O)c1cc(O)c(O)cc1F (configuration not stated)	G9a block 9.47µM!, Tau fibril ThT 11.2µM, Tau FP inhib inconclusive (no result: Sfp inh, Coupling enz)
O=C1NC(=O)N(Cc2ccccc2Cl)C(=O)/C1=C/N1CCOCC1	G9a block inconclusive, Sfp inh 10µM, Tau fibril ThT 18µM, Tau FP inhib inconclusive
C[N+]1(C)CCO[C@](O)(c2ccc(-c3ccc([C@]4(O)C[N+](C)(C)CCO4)cc3)cc2)C1	none (no result: Tau fluor counter, Tau fibril ThT, Tau FP inhib)
COc1ccc(CC2(CCc3ccccn3)C(=O)NC(=O)N(c3ccccc3C)C2=O)cc1OC (configuration not stated)	none
C=CCN1C(=O)/C(=C/c2cc(C)n(-c3ccccn3)c2C)C(=O)NC1=S	G9a block inconclusive, Sfp inh inconclusive, Tau fibril ThT inconclusive
O=CC(Br)P(=O)(N1CCOCC1)N1CCOCC1 (configuration not stated)	Tau fluor counter inconclusive, Sfp inh 25.1µM, Tau fibril ThT 10µM, Tau FP inhib 25.1µM (no result: G9a block)
C[C@]12CCC3C(C=CC4=CC(=O)CC[C@]43C)C1CC[C@]2(O)CCC(=O)O (some centres not stated)	none
O=C(O)c1nn(Cc2ccc(Cl)c(Cl)c2)c2ccccc12	none (no result: G9a block)
O=C(Oc1ccccc1)N1CCC[C@@]2(CCN(Cc3ccccc3)C2)C1	none (no result: Tau fluor counter, Tau fibril ThT, Tau FP inhib)
Cc1cccc(N2C(=O)NC(=O)/C(=C\c3ccc4c(c3)CCCN4Cc3ccccc3)C2=O)c1	G9a block inconclusive, Sfp inh 45µM, Tau fibril ThT inconclusive
CCOC(=O)c1ccccc1C(=O)OCC	none (no result: Tau fluor counter, Tau fibril ThT, Tau FP inhib, Coupling enz)
CCCCn1c(O)c(C=Nc2c(C)n(C)n(-c3ccccc3)c2=O)c(=O)[nH]c1=O	G9a block 56.2µM
COc1cc2c3c(c1OC)-c1cc(O)ccc1CC3NCC2 (configuration not stated)	none
N#CCCN	none (no result: Tau fluor counter, Sfp inh, Tau fibril ThT, Tau FP inhib, Coupling enz)
COC1C(O)C(C)O[C@H](OC2CC[C@@]3(C=O)C4CC[C@]5(C)C(C6=CC(=O)OC6)CC[C@@]5(O)C4CC[C@@H]3C2)C1O (some centres not stated)	none
CCC(=NCCCN1CCOCC1)c1c(O)n(Cc2ccccc2)c(=O)[nH]c1=O	G9a block 12.6µM
CC1CN=C(Nc2ccccc2)S1 (configuration not stated)	none
CC(=O)Nc1cc(Cl)c(N=Cc2ccc(O)cc2O)cc1Cl	G9a block 56.2µM
CNCC(N)C(=O)O (configuration not stated)	Sfp inh inconclusive (no result: G9a block, Tau fluor counter, Tau fibril ThT, Tau FP inhib)
Cc1ccc(N2C(=O)NC(=O)/C(=C/c3cnn(-c4ccc(C)cc4)c3)C2=O)cc1	G9a block 3.5µM, Tau fibril ThT inconclusive
COc1cc2c(cc1OC)-c1c(OC)c(OC)cc3c1[C@H](C2)[N+](C)(C)CC3	G9a block 14µM
O=c1[nH]c(=O)n(Cc2ccccc2)c(O)c1C=Nc1ccc(CN2CCOCC2)cc1	G9a block inconclusive, Sfp inh 56.2µM
N=C(N)c1c(O)n(C2CCCCC2)c(=O)n(C2CCCCC2)c1=O	Tau fluor counter inconclusive, Tau FP inhib 28.2µM
CCOC(=O)c1c(/N=C/C2C(=O)NC(=S)NC2=O)sc(C)c1C	G9a block 35µM, Sfp inh 25µM
Cc1ccc2c(c1)CC1(CN2C)C(=O)NC(=O)N(CCc2ccccc2)C1=O (configuration not stated)	G9a block 7.9µM, Tau fibril ThT inconclusive, Tau FP inhib inconclusive
CCOc1ccc(C(=O)Nc2cccc(C(=O)OCc3cc(=O)n4nc(C5CC5)sc4n3)c2)cc1	Tau fibril ThT inconclusive (no result: Sfp inh, Coupling enz)
C#C[C@]1(O)CC[C@H]2[C@@H]3CCC4=CC(=O)CC[C@]4(C)[C@H]3CC[C@@]21C	G9a block inconclusive
